Screening results from PubChem.
Hits are enriched below; roughly 21% of the tested compounds scored in any of these assays.
CYP2C9 inhib: blocks human cytochrome P450 2C9 | P11712 | CYP2C9 Supersomes, luciferin-H conversion, luminescence | inhibition, % at 5 µM | 96,000 compounds, 20% hits;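 active means blocking of liver enzyme CYP2C9 beyond about 50% at 5 µM, limit read from the data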
MRP resist rev: compounds reversing MRP-mediated drug resistance; AID 602; differential viability (reversal), % at 10 µM; H69AR cells + 2 uM doxorubicin, CellTiter-Glo, 72 h; 85,000 compounds, 0.04% hits;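 active means viability drop by adding the cancer drug above about 55%, with treated viability meeting a 40% cutoff, limit read from the data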;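 further: viability without doxorubicin minus viability with 2 µM doxorubicin for each compound; larger differential means the compound sensitizes cells more to doxorubicin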
CYP2C19 inhib: human CYP2C19 inhibition; 96,000 compounds, 21% hits; inhibition, % at 5 µM; AID 778; P33261; CYP2C19 Supersomes, luciferin-H EGE luminescence, 30 min;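 active means CYP2C19 inhibition above a set limit at 5 µM in the primary screen, cut at about 50% in these data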;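 further: plate controls were negative control wells for no effect and 2.5 mM tranylcypromine positive control for full effect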
Target sequence (P33261 whole entry, looked up): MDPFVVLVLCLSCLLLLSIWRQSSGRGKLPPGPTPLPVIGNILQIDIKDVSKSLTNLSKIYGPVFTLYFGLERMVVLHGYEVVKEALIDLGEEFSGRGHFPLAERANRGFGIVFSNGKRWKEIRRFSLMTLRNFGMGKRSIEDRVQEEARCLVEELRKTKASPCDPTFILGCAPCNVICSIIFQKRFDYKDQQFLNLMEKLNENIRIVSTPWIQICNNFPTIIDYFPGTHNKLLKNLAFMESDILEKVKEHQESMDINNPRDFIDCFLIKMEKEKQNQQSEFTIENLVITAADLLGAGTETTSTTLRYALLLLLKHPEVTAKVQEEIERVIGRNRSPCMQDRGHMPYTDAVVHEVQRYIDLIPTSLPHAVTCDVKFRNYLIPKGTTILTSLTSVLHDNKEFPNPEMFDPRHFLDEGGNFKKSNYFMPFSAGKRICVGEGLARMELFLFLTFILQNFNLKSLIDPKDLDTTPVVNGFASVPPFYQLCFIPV
CYP2C19 act: cytochrome P450 2C19 (human) activation; P33261; recombinant CYP2C19, luciferin-H EGE luminescence; hits give high values; 0 = fully inhibited enzyme, 1 = untreated enzyme; activation factor at 5 µM; 96,000 tested, under 10 active;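 active means activation factor of at least 2 at 5 µM in the primary screen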;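 further: 0 = wells with 2.5 mM tranylcypromine and 1 = vehicle-only wells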
CYP2C9 activ: increases human cytochrome P450 2C9 activity; activation factor at 5 µM; P11712; recombinant CYP2C9, luciferin-H conversion, luminescence; hits give high values; factor 1 = untreated enzyme, 0 = blocked; 96,000 compounds, 1.4% hits;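 active means activation factor of 2 or more for CYP2C9 at a 5 µM dose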;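 further: 0 = sulfaphenazole-blocked wells and 1 = vehicle-only wells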
MRP1 act: MRP-1 activation; H69AR cells + doxorubicin, viability rescue, CellTiter-Glo; viability increase, % at 10 µM; 140,000 compounds, 0.61% hits; AID 799;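 active means viability gain under doxorubicin at or above a set limit, the compound median plus 3 SD, cut at about 4.7% in these data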;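 further: MRP-1 overexpressing cells given doxorubicin 25 µM after compound pretreatment; 18-22 h compound pretreatment then 72 h with doxorubicin before readout; 0% = doxorubicin-only wells and 100% = vehicle-treated cells without doxorubicin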
An asterisk follows results filed as active; / = no result shown.

SMILES | CYP2C9 inhib | MRP resist rev | CYP2C19 inhib | CYP2C19 act | CYP2C9 activ | MRP1 act
Cn1c(NC(=O)c2cccs2)c(-c2cccs2)c(=O)c2ccccc21 | 66.8* | 6.9 | 3.8 | 1 | 0.3 | -3.4
CN(C)C(CNC(=O)CCCc1c[nH]c2ccccc12)c1ccco1 (centres undefined) | -29.9 | 20.9 | 29.3 | 0.7 | 1.3 | -1.0
CC(=O)N/C(=C\c1ccccc1)C(=O)NCC(=O)O | / | / | / | / | / | 2.5
CCOC(=O)c1sc(-c2ccccc2)cc1N | 80.1* | 6.1 | 90.3* | 0.1 | 0.2 | 0.8
Cc1ccc(-c2n[nH]c3c2CCC3)cc1 | 43.0 | -2.5 | 66.1* | 0.3 | 0.6 | 0.7
O=C(ONC1=NCCCCC1)c1c(F)cccc1F | -8.8 | -15.7 | 90.9* | 0.1 | 1.1 | -2.7
O=C1c2ccccc2C(=O)N1Cc1nc(-c2cccnc2)no1 | / | -33.7 | / | / | / | /
Cc1ccccc1NC(=O)Cc1nc(CSc2nnc(C3CCCCC3)n2N)cs1 | 84.3* | 9.4 | 54.6* | 0.5 | 0.2 | -1.3
Cn1c(=O)c2cc(S(=O)(=O)NCCC(=O)NCCC3=CCCCC3)ccc2n(C)c1=O | 7.9 | -3.8 | -7.9 | 1.1 | 0.9 | -2.3
CCOC(=O)C1=C(N)n2c(s/c(=C/c3ccco3)c2=O)=C(C(=O)OC)C1c1ccco1 (centres undefined) | 77.6* | -14.6 | 24.3 | 0.8 | 0.2 | -4.8
CCOC(=O)c1sc2ncn(C(CC)C(=O)OCC)c(=O)c2c1C (centres undefined) | 83.0* | 8.7 | 60.0* | 0.4 | 0.2 | -0.2
CCOC(=O)c1ccc(NC(=O)c2nccnc2C(=O)O)cc1 | -29.7 | -10.9 | -10.9 | 1.1 | 1.3 | 1.0
CC1C(=O)CC(c2ccccc2)NC1c1ccccc1 (centres undefined) | 32.8 | 15.5 | 81.8* | 0.2 | 0.7 | 0.0
O=C(COc1ccccc1)Nc1ccc(S(=O)(=O)N2CCCC2)cc1 | 21.9 | 12.9 | -10.5 | 1.1 | 0.8 | -1.2
COC(=O)c1ccc(NC(=O)C2CCCN(S(=O)(=O)c3cnc[nH]3)C2)cc1 (centres undefined) | 86.4* | 0.5 | 78.8* | 0.2 | 0.1 | 0.3
c1ccc(-c2ncnc3cc4n(c23)CCC4)cc1 | / | 1.6 | / | / | / | -1.9
O=C(COC(=O)C1CCC1)Nc1ccc(Oc2ccccc2)cc1 | -37.8 | / | 55.0* | 0.4 | 1.4 | -0.6
Cc1ccc(Oc2ccc(S(=O)(=O)N3CCOCC3)cc2C(N)=O)c(-n2nc3ccccc3n2)c1 | 44.7 | -30.8 | 23.4 | 0.8 | 0.6 | -4.3
COc1ccccc1-c1nnc2sc(COc3ccccc3)nn12 | 36.8 | 2.4 | 28.3 | 0.7 | 0.6 | 0.4
CCOc1ccc(C2NC(=O)c3n[nH]c(C)c32)cc1 (centres undefined) | -8.0 | -8.5 | 68.6* | 0.3 | 1.1 | -1.1
Cc1csc2nc(CNS(=O)(=O)c3ccc4c(c3)OCCO4)cn12 | -13.9 | 5.7 | 63.6* | 0.4 | 1.1 | -1.5
CCOc1cc(C=C(C(=O)OC)C(=O)OC)ccc1OCc1ccc([N+](=O)[O-])cc1 | 38.6 | / | 22.3 | 0.8 | 0.6 | -2.8
COCC(=O)Nc1cc(C(=O)Nc2cccc(C)c2C)ccc1Cl | 58.5* | / | 0.0 | 1 | 0.4 | 1.1
CCCn1cnc2c(c1=O)c1nc3ccccc3nc1n2CCC1=CCCCC1 | 58.1* | 0.5 | 84.0* | 0.2 | 0.4 | -0.6
Cc1sc2ncn(CC(=O)NCCCC(=O)N3CCN(c4ncccn4)CC3)c(=O)c2c1C | 24.0 | 3.1 | 1.1 | 1 | 0.8 | 0.5
SMILES | CYP2C9 inhib | MRP resist rev | CYP2C19 inhib | CYP2C19 act | CYP2C9 activ | MRP1 act
COc1ccc2c(=O)c3c(=O)n(Cc4ccco4)c(-c4ccccc4)nc3oc2c1 | 72.9* | -3.5 | 73.4* | 0.3 | 0.3 | -1.6
COc1ccccc1Nc1nc(-c2sc(NC(=O)c3ccccc3)nc2C)cs1 | 32.1 | / | 0.7 | 1 | 0.7 | -1.3
O=C(CN(c1ccc(F)cc1)S(=O)(=O)c1ccccc1)NCc1ccco1 | 72.9* | -9.2 | 50.9* | 0.5 | 0.3 | -2.2
CCOC(=O)c1cnn(-c2ccccc2)c1NC(=O)c1cccs1 | 37.3 | 7.7 | 32.7 | 0.7 | 0.6 | -3.5
Cc1cc(C(=O)N2CCN(S(C)(=O)=O)CC2)cs1 | 1.6 | 6.2 | 55.8* | 0.4 | 1 | -0.4
Cc1cccn2c(=O)c3cc(C(=O)N4CCc5ccccc54)n(C)c3nc12 | / | -18.4 | / | / | / | /
O=C(Cn1nnc(-c2ccncc2)n1)Nc1ccc2c(c1)CCC2 | 75.1* | / | 91.0* | 0.1 | 0.2 | 0.3
COc1ccc(Cn2nnnc2C(c2ccccn2)N2CCN(c3cc(Cl)ccc3C)CC2)cc1 (centres undefined) | 87.7* | -6.9 | 97.9* | 0 | 0.1 | -2.2
CC(=O)Nc1cc(C(F)(F)F)ccc1N1CCOCC1 | -5.6 | 5.5 | -1.1 | 1 | 1.1 | -0.8
CCOC(=O)c1c(N)sc(C(=O)Nc2ccc3c(c2)OCO3)c1C | 84.4* | -15.3 | 97.6* | 0 | 0.2 | -1.9
COc1ccc(/C=N/N2CCN(c3ccccc3OC)CC2)cc1OC | -9.7 | / | 8.8 | 0.9 | 1.1 | 0.8
COCCNc1oc(-c2ccc(Cl)cc2)nc1C#N | 73.4* | 7.8 | 79.2* | 0.2 | 0.3 | 0.3
CCN1C(=O)/C(=C\c2ccco2)C(C(=O)OC)=C1C | 35.2 | / | 22.9 | 0.8 | 0.6 | -3.6
COC(=O)c1sccc1NC(=O)CSc1nnnn1-c1ccccc1F | -113.5 | / | 3.5 | 1 | 2.1* | -2.2
CN1CCC(N(C)C(=S)Nc2ccc(SC(F)F)cc2)CC1 | / | / | / | / | / | -1.5
COc1cccc(-c2nc(N3CCN(Cc4ccccc4)CC3)c3ccccc3n2)c1O | / | 10.7 | / | / | / | /
Cc1c(C)n(C(=O)CSc2nc3ccccc3[nH]2)c2ccccc12 | 94.3* | 6.0 | 94.9* | 0.1 | 0.1 | -1.8
CCn1c(=O)c2c3c(sc2n2c(SCc4ccc(F)cc4)nnc12)CCCC3 | / | -6.6 | / | / | / | /
Cc1ccc(CSCC(=O)N2CCN(Cc3ccc4c(c3)OCO4)CC2)cc1 | / | 2.4 | / | / | / | 2.0
O=C(Cn1nnc(-c2ccccc2)n1)Nc1ccc2c(c1)OCO2 | 11.9 | -0.4 | -13.9 | 1.1 | 0.9 | -4.8
Cn1c(N2CCC(C(N)=O)CC2)nc2c1c(=O)n(Cc1cccc(Br)c1)c(=O)n2C | 10.2 | 38.1 | 14.9 | 0.9 | 0.9 | -1.7
CCN(CC)S(=O)(=O)c1cc(C(=O)OCC(=O)Nc2cccc(C)c2C)ccc1F | / | / | / | / | / | -0.1
CC(=O)Nc1ccc(S(=O)(=O)Nc2nnc(C(C)C)s2)cc1 | 60.4* | 12.7 | -25.5 | 1.3 | 0.4 | -2.2
O=C(Nc1ccc(Cl)cc1)N(C1=NCCC1)c1ccc(OC(F)F)cc1 | 61.1* | 2.0 | 26.5 | 0.7 | 0.4 | -0.9
CNC(=S)NNC(=O)CCn1nc(C)c(Br)c1C | -33.8 | / | 21.7 | 0.8 | 1.3 | 0.2
